Source: the OligoGym collection

The sequences below were run against NOTCH4 (assay: pooled miR-30 sensor sort-seq; sequence = guide strand). Conditions: shRNA.

First: TTTAGGGTTCTTAAATAGCGAT
Second: TTTCTGGTCCTTACATATCTGC
The sensor-assay potency score (higher = more potent) of the first is higher: -1.06 for the first, -1.07 for the second.

Going from ATATATAGGAAAGAACATCTTA to TATCTTCCTCGCATTATCGCAG, the sensor-assay potency score (higher = more potent) falls from -0.0997 to -0.574.

What follows are sequences tested against NOX3 in the same assay as above. Conditions: shRNA.

Compared with TAATAGAAATGAACACCTCTGG, TACCAGAACAACTCATAGGAGG is lower in sensor-assay potency score (higher = more potent): -0.368 for the first, -0.91 for the second.

Going from TTGAGGTAGCTCTCGTTAGGGG to TAGCGGTCTCTACAGAAGGTGA, the sensor-assay potency score (higher = more potent) falls from -0.746 to -1.67.

Compared with TTGCATTAACAGCTATCCCATA, TAGAAATGAACACCTCTGGGGT is higher in sensor-assay potency score (higher = more potent): -1.07 for the first, -0.411 for the second.

First: TTGAACCCAAAATAACTCGTGT
Second: TAAAATTCAGGCACAGTGCGGA
The sensor-assay potency score (higher = more potent) of the first is lower: -0.176 for the first, -0.0572 for the second.

Going from TAGATTTCAGAAGAGCAGCGAA to TAATTATTCTTTCACATGCATA, the sensor-assay potency score (higher = more potent) falls from -0.277 to -1.3.

Sequence TAAAGCTATGTGAAGAGCCTGA has a sensor-assay potency score (higher = more potent) of 0.784.

The sequences below were run against NOXA1 in the same assay as above. Conditions: shRNA.

Going from TAACTGAGTTGCCCAAGCTGGG to TCTGCAGCGACTCCTCCTCGGG, the sensor-assay potency score (higher = more potent) falls from -1.24 to -1.51.

First: ACATTGTGTAGCACCTCCCAGG
Second: TTAGGGACCTGGCATCATGGTT
The sensor-assay potency score (higher = more potent) of the first is lower: -1.3 for the first, -1.05 for the second.

Compared with TCCTGGTAGGCAGTCGACGTGC, TTGGTCCAGGGCTGAGTCCAGG is lower in sensor-assay potency score (higher = more potent): -1.54 for the first, -1.7 for the second.

Compared with TCTGTCTCTGCATCGAGGGGGC, TTGTGTAGCACCTCCCAGGCTT is higher in sensor-assay potency score (higher = more potent): -0.532 for the first, -0.348 for the second.

Going from TTGGGGAAGATGCCGATGCGGC to TCACACAGGACGTCCACCGTGT, the sensor-assay potency score (higher = more potent) rises from -1.12 to 0.181.

First: TGGCATCATGGTTCGCTCCTGG
Second: TGGTAGGCAGTCGACGTGCAGC
The sensor-assay potency score (higher = more potent) of the first is higher: -0.558 for the first, -1.86 for the second.

These sequences were tested against NPBWR1 in the same assay as above. Conditions: shRNA.

Going from TTGTACTGGTCGATAGCCACGA to TGTTGTACTGGTCGATAGCCAC, the sensor-assay potency score (higher = more potent) falls from -0.0597 to -0.835.

Going from TAGAGGACACAGATGGTGGACA to TCGATAGCCACGATGAGCTTGC, the sensor-assay potency score (higher = more potent) rises from -0.757 to 0.0042.

Compared with AACTGGTACAGCCACCGCCAGC, TGATGAAGTAGGAGATAGCGAT is higher in sensor-assay potency score (higher = more potent): -1.89 for the first, -0.908 for the second.

Compared with TTGGAGCAGCTCAGCGCCGGGT, ATCACCGCGTAGACAACTGGTA is higher in sensor-assay potency score (higher = more potent): -1.46 for the first, -0.96 for the second.

First: TCACCGCGTAGACAACTGGTAC
Second: TGTACTGGTCGATAGCCACGAT
The sensor-assay potency score (higher = more potent) of the first is lower: -1.33 for the first, -0.544 for the second.

Compared with TTGGTGACGGTCTTCATGCGGG, TTGATGGGCAGCACCAGCGTGA is lower in sensor-assay potency score (higher = more potent): -0.52 for the first, -0.969 for the second.
